Bioassay records deposited in PubChem by Sanford-Burnham Center for Chemical Genomics.
CYP2C19 act – cytochrome P450 2C19 (human) activation; 96,000 tested, under 10 active; activation factor at 5 µM; P33261; recombinant CYP2C19, luciferin-H EGE luminescence; stronger effect = higher value; 0 = fully inhibited enzyme, 1 = untreated enzyme;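 active = activation factor of at least 2 at 5 µM in the primary screen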
Target sequence (P33261 whole entry, looked up): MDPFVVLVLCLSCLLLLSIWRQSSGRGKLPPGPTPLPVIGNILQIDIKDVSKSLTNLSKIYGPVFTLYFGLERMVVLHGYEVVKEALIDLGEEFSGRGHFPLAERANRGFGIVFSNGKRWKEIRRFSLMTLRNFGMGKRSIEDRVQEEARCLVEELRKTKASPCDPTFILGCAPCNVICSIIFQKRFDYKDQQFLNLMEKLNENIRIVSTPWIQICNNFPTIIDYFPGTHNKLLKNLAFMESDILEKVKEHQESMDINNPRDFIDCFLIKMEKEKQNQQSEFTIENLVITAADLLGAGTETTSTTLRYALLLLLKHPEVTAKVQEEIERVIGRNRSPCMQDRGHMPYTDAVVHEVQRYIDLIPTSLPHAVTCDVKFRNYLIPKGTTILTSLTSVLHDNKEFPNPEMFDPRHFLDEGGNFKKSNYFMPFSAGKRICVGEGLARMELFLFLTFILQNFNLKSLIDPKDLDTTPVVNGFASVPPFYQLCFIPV
CYP2C9 activ – activators of human CYP2C9; P11712; recombinant CYP2C9, luciferin-H conversion, luminescence; stronger effect = higher value; factor 1 = untreated enzyme, 0 = blocked; activation factor at 5 µM; actives 1.4% (n = 96,000); AID 1024;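 active = activation factor of 2 or more for CYP2C9 at a 5 µM dose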
CD11b adhes inh – CD11b/CD18-fibrinogen binding inhibition. P05107+P11215. K562 CD11b/CD18 adhesion to fibrinogen, ATPlite luminescence; Mn2+ added to activate the integrin. inhibition, % at 10 µM. actives 0.54% (n = 93,000);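 active = primary inhibition of 50% or more at 10 µM, then 40% or more on retest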
CD11b adhes enh – CD11b/CD18-fibrinogen binding enhancement; actives 0.07% (n = 93,000); activation, % at 10 µM; P05107+P11215; AID 1499; K562 CD11b/CD18 adhesion to fibrinogen, ATPlite luminescence;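 active = 10 µM primary screen giving 50% or more activity, confirmed by 40% or more on retest at that dose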
CYP2C19 inhib – blocks human cytochrome P450 2C19 | P33261 | CYP2C19 Supersomes, luciferin-H EGE luminescence, 30 min | inhibition, % at 5 µM | actives 21% (n = 96,000);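 active = CYP2C19 inhibition above a set limit at 5 µM in the primary screen, cut at about 50% in these data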
CYP2C9 inhib – blocks human cytochrome P450 2C9 | actives 20% (n = 96,000) | inhibition, % at 5 µM | CYP2C9 Supersomes, luciferin-H conversion, luminescence | P11712;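 active = blocking of liver enzyme CYP2C9 beyond about 50% at 5 µM, limit read from the data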
Numbers stand for hits; - = inactive; . = not tested or not shown. Shown are actives, neighbours in structure and some others; about 28% of the full set was active somewhere.

SMILES	CYP2C19 act	CYP2C9 activ	CD11b adhes inh	CD11b adhes enh	CYP2C19 inhib	CYP2C9 inhib
O=C(CCCn1c(=S)[nH]c2cc3c(cc2c1=O)OCO3)NC1CC1	-	-	.	.	-	-
COc1ccccc1NC(=O)Cc1csc(N)n1	-	-	-	-	-	-
COc1ccc(F)cc1S(=O)(=O)NC1CCCC1	-	-	-	-	80.1	-
CN1CCN(C(=O)C2CCCCC2C(=O)O)CC1 (stereo unspecified)	-	-	-	-	-	-
Cc1cc2nc(-c3cccc(NC(=O)c4ccc(Br)o4)c3)oc2cc1C	-	-	-	-	-	-
CCOc1ccc(/C=N/n2cnnc2)cc1	-	-	-	-	82	-
O=C(CSc1nc(-c2ccco2)cc(C(F)(F)F)n1)NCCCn1ccnc1	-	-	-	-	91	96
Cc1ccc(-n2ncc3c(=O)n(CC(=O)NCc4ccco4)cnc32)cc1C	-	-	-	-	-	-
CCN(CC)C(=O)CSc1ncnc2sc(-c3ccccc3)cc12	-	-	-	-	96.6	92.9
O=C(N1CCOCC1)N1CCN(S(=O)(=O)c2ccccc2)C1	-	-	-	-	-	-
Cc1ccc(CCNC(=O)C2CCN(C(=O)N(C)C)CC2)cc1	-	-	-	-	-	-
CCOC(=O)C1=CN(c2cccc(F)c2)C=C(C(=O)OCC)C1c1cc(OC)c(O)c([N+](=O)[O-])c1	-	-	-	-	-	57
COc1ccc(S(=O)(=O)NC2CC3CCC2C3)cc1Cl (stereo unspecified)	-	-	-	-	-	-
CCCC(=O)NC(Nc1ccc(S(=O)(=O)Nc2ncccn2)cc1)(C(=O)OCC)C(F)(F)F (stereo unspecified)	-	-	-	-	-	-
O=C(CN1CCN(Cc2ccc(F)cc2Cl)C1=O)NCCc1ccccc1	-	-	-	-	54	58
COc1ccc(CC(=O)Nc2ccc(-c3cn4ccc(C)cc4n3)cc2)cc1	-	-	-	-	67	-
CC(C)(C)c1ccc(C2(C)NC(=O)N(CC(=O)Nc3ccc4c(c3)OCO4)C2=O)cc1 (stereo unspecified)	-	-	-	-	-	-
CS(=O)(=O)N(CC(=O)N1CCN(Cc2ccc3c(c2)OCO3)CC1)Cc1ccc(Cl)cc1	-	-	-	-	-	61.6
COc1ccc(CNc2nc(SCc3cc(=O)n4cc(Cl)ccc4n3)nc3ccccc23)cc1	.	.	-	-	.	.
COc1ccc(NC(=O)CCN2CCN(S(=O)(=O)c3ccc(C(C)C)cc3)CC2)cc1	-	-	-	-	-	65.9
CCS(=O)(=O)N1Cc2ccccc2CC1C(=O)OCC(=O)Nc1ccc(SC(F)F)cc1 (stereo unspecified)	-	-	-	-	78	93
Cc1occc1C(=O)N/N=C/c1cccs1	-	-	-	-	-	-
O=C1NC2=C(C(=O)CCC2)C(c2ccc3ncccc3c2)N1 (stereo unspecified)	-	-	-	-	-	-
CCc1ccc(S(=O)(=O)NCc2cn3c(C)csc3n2)s1	-	-	-	-	78	-
CC(C)(C)CC(=O)NC(=S)N1CCCCCC1	-	-	-	-	-	-
SMILES	CYP2C19 act	CYP2C9 activ	CD11b adhes inh	CD11b adhes enh	CYP2C19 inhib	CYP2C9 inhib
COc1ccc(Cl)cc1S(=O)(=O)N1CCCC1	-	2	-	-	-	-
CCOc1cc(C(=O)CCC(=O)OCC(=O)N2c3ccccc3NC(=O)C2(C)C)ccc1O	-	-	-	-	-	-
CCCCCCc1cc2cc(S(=O)(=O)c3ccc(F)cc3)c(=O)oc2cc1O	.	.	-	-	.	.
CO/N=C(/CS(=O)c1ccc(Br)cc1)c1ccc(OC)cc1 (stereo unspecified)	-	-	-	-	100	88
Cc1noc(C)c1S(=O)(=O)N1CCCC(C(=O)NCc2ccccn2)C1 (stereo unspecified)	-	-	-	-	-	-
O=C(c1cc(-c2cccs2)nc2ccccc12)N1CCN(S(=O)(=O)c2ccccc2)CC1	-	-	-	-	83.8	94.2
CSc1nc(=O)n(-c2ccccc2)c(C)c1C(C)=O	-	-	-	-	-	-
O=C(COc1ccccc1)N1CCN(C(=O)c2ccco2)CC1	-	-	-	-	-	-
Cc1ccccc1NS(=O)(=O)c1ccc(C)c(C(N)=O)c1	-	-	-	-	90	-
O=C(c1ccc2nc(N3CCCCC3)sc2c1)N1CCN(Cc2ccc3c(c2)OCO3)CC1	-	-	-	-	88.7	83.3
O=C(Nc1ccc(F)cc1F)c1cccnc1	-	-	-	-	-	-
Cc1csc(SCC(=O)Nc2ccc(Cl)cn2)n1	-	-	-	-	85.6	59.2
CCN(CC)C(=O)COc1ccc(-c2ccccc2)cc1	-	-	-	-	-	-
CCCN(N=Nc1cccc([N+](=O)[O-])c1)c1cccc([N+](=O)[O-])c1	-	-	-	-	-	74
NC(=O)c1ccccc1NS(=O)(=O)Cc1ccc(Cl)cc1	-	-	-	-	66	-
N=C1/C(=C\c2ccc(SCc3ccco3)o2)C(=O)N=C2SC=NN12	-	-	.	.	-	73.6
COC(=O)C1=C(C)NC(=O)CC1c1ccccc1F (stereo unspecified)	-	-	-	-	-	-
Cc1ccc(NC(=O)c2ccccc2)s1	-	-	-	-	58.4	-
Cc1ccc(-c2noc(CCC(=O)NCCCN3CCN(c4cccc(Cl)c4)CC3)n2)cc1	-	-	-	-	-	74
Cc1c(C(=O)NCCc2ccc3c(c2)OCCO3)oc2ccccc12	-	-	-	-	86	82
CCc1nc(SCC(=O)Nc2cc(C)on2)c2c(=O)n(C)c(=O)n(C)c2n1	-	-	-	-	-	-
O=C(Nc1nc(-c2ccccc2)cs1)c1cccc([N+](=O)[O-])c1C(=O)O	.	.	-	-	.	.
CCOC(=O)c1cc([N+](=O)[O-])sc1NC(=O)c1ccc(S(=O)(=O)N2CC3(C)CC2CC(C)(C)C3)cc1 (stereo unspecified)	.	.	-	-	.	.
O=C(Nc1ccc(F)cc1)c1ccccc1	-	-	-	-	-	-
Brc1ccccc1OCCCn1cnc2ccccc21	-	-	-	-	58	60
O=C(Nc1cccc(O)c1)c1ccc(Br)cc1	-	-	-	-	52	-
